TGFb inhibitor: TGF-b pathway inhibition; HepG2 CAGA-GFP TGF-b/SMAD3 reporter, GFP fluorescence, 18 h; TGF-beta stimulated, 500 pg/mL final; Potency, µM (doses to about 46.1 µM), most hits filed as inhibitors; 410,000 tested, 1.2% active; further: nearly all actives have a fitted effect of over 65% in size
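Read-out: total well GFP (ex488/em500-530) summed from mean per-cell fluorescence. Cells: HEPG2 CAGA-GFP, 1% FBS DMEM, 18 h at 37 degrees C with 500 pg/mL final TGF-beta. Unstimulated wells served as the full-inhibition control; stimulated DMSO wells = 0%.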
DT40 TDP1 CPT: growth inhibition of DT40 Tdp1-/-;hTDP1 cells with camptothecin (screen for TDP1 inhibitors) | AID 686979 | Potency, µM (highest dose often 46.2 µM), most hits filed as inhibitors | chicken DT40 Tdp1-/-;hTDP1 cells + 20 nM CPT, ATP luminescence, 48 h | 420,000 tested, 12% active; further: nearly all actives have a fitted effect of over 55% in size
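Cell growth measured by CellTiter-Glo luminescence after a minimum 48 h, 37 C compound exposure with 20 nM CPT in Tdp1-knockout DT40 cells stably expressing hTDP1, seeded 400/well; qHTS titration format.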
HT1080-NT tox: kills 2HG-producing HT-1080-NT fibrosarcoma cells; HT-1080-NT fibrosarcoma viability, CellTiter-Glo ATP luminescence, 48 h; Potency, µM (highest dose often 46.1 µM), hits mostly cytotoxic; 360,000 tested, 1.6% active;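 further: NT is the 2HG producing partner of a matched IDH1 knockdown line; nearly all actives have a fitted effect of over 55% in size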
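Compounds were tested in concentration-response format on HT-1080-NT cells for 48 hours at 37 degrees C. Cell viability came from CellTiter-Glo luminescence; curves were classified by r2, response magnitude and activity.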
HepG2 tox: kills HepG2 cells in TGF-b inhibitor counter-screen; 410,000 tested, 0.76% active; HepG2 CAGA-GFP viability, ATP luminescence, 18 h; AID 588856; Potency, µM (series often up to 46.1 µM), hits mostly cytotoxic
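HepG2 CAGA-GFP cells (1000/well, DMEM with 1% FBS) received compound, then TGF-beta at 500 pg/mL final, and were incubated 18 hours at 37 degrees C. Viability was read by CellTiter-Glo luminescence. Media-only wells were set as complete cell-killing and DMSO as no toxicity.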
HT1080 IDH1KD tx: HT-1080 IDH1 knockdown cell toxicity (counter line); HT-1080 IDH1 knockdown viability, ATP luminescence, 48 h; Potency, µM (titrated, usually from 46.1 µM), hits mostly cytotoxic; 360,000 tested, 2% active
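HT-1080-IDH1KD cells (IDH1 knocked down), 750/well in RPMI with 5% FBS, treated with compound 48 h at 37 degrees C. Viability by CellTiter-Glo luminescence, normalised to DMSO and no-cell wells; concentration-response curves classed.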
DT40 TDP1 no CPT: qHTS for Inhibitors of human tyrosyl-DNA phosphodiesterase 1 (TDP1): qHTS in cells in absence of CPT; Potency, µM (highest dose often 46.2 µM), most hits filed as inhibitors; 420,000 tested, 15% active; DT40 Tdp1-/- hTDP1 cells, no CPT, ATP luminescence, 48 h; further: nearly all actives have a fitted effect of over 55% in size
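Compound effects on proliferation are scored in DT40 Tdp1-/-;hTDP1 cells in the absence of CPT. ATP levels (CellTiter-Glo luminescence) are recorded after a ≥48 hr, 37 °C incubation.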
Numbers stand for hits. An excerpt weighted towards active compounds, which were near 17% of everything screened. The call rests on the fitted dose curve; in most records, active means well fitted curve in the direction sought with a large enough effect; inconclusive means small, poorly fitted or top-dose-only effect, or another doubt; inactive means no such curve, though single readings can be large; an effect the other way counts as inactive or inconclusive.

`O=C(Nc1ccccc1C(=O)Nc1nccs1)c1ccccc1` gave TGFb inhibitor inactive, DT40 TDP1 CPT inconclusive, HT1080-NT tox inconclusive, HepG2 tox inactive, HT1080 IDH1KD tx inconclusive and DT40 TDP1 no CPT inconclusive.
Screening Cc1cccc(NC(=S)NC2CC3CCCC(C2)N3Cc2cccs2)c1 (centres undefined) returned TGFb inhibitor inactive, DT40 TDP1 CPT 23µM, HT1080-NT tox inconclusive, HepG2 tox inactive, HT1080 IDH1KD tx inconclusive and DT40 TDP1 no CPT 23µM.
For O=C(C1CCCO1)N1CCN(c2c3c(nc4cc(-c5ccc(F)cc5)nn24)CCC3)CC1 (centres undefined) the results were TGFb inhibitor inactive, DT40 TDP1 CPT inconclusive, HT1080-NT tox inactive, HepG2 tox inactive, HT1080 IDH1KD tx inactive and DT40 TDP1 no CPT 16µM.
CC1CCc2c(sc3ncnc(SCC(=O)c4ccccc4)c23)C1 (centres undefined) was read as TGFb inhibitor inactive, DT40 TDP1 CPT inactive, HT1080-NT tox inactive, HepG2 tox inactive, HT1080 IDH1KD tx inactive and DT40 TDP1 no CPT inconclusive.
`COc1ccc([C@H]2CC(=O)C=C(c3ccc(C)c4ccccc34)C2)cc1` gave TGFb inhibitor inactive, DT40 TDP1 CPT inconclusive, HT1080-NT tox inactive, HepG2 tox inactive, HT1080 IDH1KD tx inactive and DT40 TDP1 no CPT inactive.
Screening Cc1noc2ncnc(N3CCCC(C(=O)NCCC(C)C)C3)c12 (centres undefined) returned TGFb inhibitor inconclusive, DT40 TDP1 CPT 8.2µM, HepG2 tox inactive and DT40 TDP1 no CPT 7.31µM.
`CCCCCC(=O)N1C[C@@H](O)[C@H](n2cc(-c3ccc(F)cc3)nn2)C[C@@H]1c1ccc(C)cc1` gave TGFb inhibitor 18µM, DT40 TDP1 CPT inconclusive, HT1080-NT tox inactive, HepG2 tox inactive, HT1080 IDH1KD tx inactive and DT40 TDP1 no CPT 18µM.
`O=C(C[n+]1cccc2ccccc21)c1ccc(Br)cc1` gave TGFb inhibitor inactive, DT40 TDP1 CPT inconclusive, HT1080-NT tox inactive, HepG2 tox inactive, HT1080 IDH1KD tx inactive and DT40 TDP1 no CPT inconclusive.
`COC(=O)c1cc(NC(=O)Cc2ccc(OC)c(OC)c2)cc(C(=O)OC)c1` gave TGFb inhibitor inactive, DT40 TDP1 CPT inconclusive, HT1080-NT tox inactive, HepG2 tox inactive, HT1080 IDH1KD tx inactive and DT40 TDP1 no CPT inconclusive.
`Cc1ccc(C)c(C(=O)OCC(=O)Nc2cccc(S(=O)(=O)N3CCCCC3)c2)c1` gave TGFb inhibitor inconclusive, DT40 TDP1 CPT 18µM, HT1080-NT tox inconclusive, HepG2 tox inactive, HT1080 IDH1KD tx inconclusive and DT40 TDP1 no CPT 10µM.
Cc1nn2c(=O)cc(COC(=O)c3c(F)cccc3Cl)nc2s1 was read as TGFb inhibitor inactive, DT40 TDP1 CPT inactive, HT1080-NT tox inactive, HepG2 tox inactive, HT1080 IDH1KD tx inactive and DT40 TDP1 no CPT inactive.
`CC(C)(C)n1nnnc1C(c1cccc(C#N)c1)N1CCCCCC1` (centres undefined) gave TGFb inhibitor inactive, DT40 TDP1 CPT inconclusive, HT1080-NT tox inactive, HepG2 tox inactive, HT1080 IDH1KD tx inactive and DT40 TDP1 no CPT 16.4µM.
For COc1ccc(N2C(=S)NC3N2C(=S)NC3(C)c2ccccc2)cc1 (centres undefined) the results were TGFb inhibitor inconclusive, DT40 TDP1 CPT inactive, HT1080-NT tox 16µM, HepG2 tox inactive, HT1080 IDH1KD tx 12µM and DT40 TDP1 no CPT inconclusive.
Screening O=C(N/N=C/c1c(-c2ccccc2)[nH]c2ccccc12)c1cccnc1 returned TGFb inhibitor inactive, DT40 TDP1 CPT 6.5µM, HT1080-NT tox inactive, HepG2 tox inactive, HT1080 IDH1KD tx inconclusive and DT40 TDP1 no CPT 3.3µM.
Screening Cc1cc(-n2c(C)cc(C(=O)CCl)c2C)no1 returned TGFb inhibitor 8.91µM, DT40 TDP1 CPT 1.16µM, HT1080-NT tox 5.8µM, HepG2 tox 11.2µM, HT1080 IDH1KD tx 7.31µM and DT40 TDP1 no CPT 0.92µM.
Screening CCOC(=O)[C@]12CCC=C1N(Cc1cccc3ccccc13)C(=O)[C@H](CC(=O)N1CCCCC1)C2 returned DT40 TDP1 CPT inconclusive, HT1080-NT tox inactive, HT1080 IDH1KD tx inconclusive and DT40 TDP1 no CPT 25.9µM.
Screening Nc1cc2c3ccccc3ccc2c2ccccc12 returned TGFb inhibitor inactive, DT40 TDP1 CPT inconclusive, HT1080-NT tox inactive, HepG2 tox inactive, HT1080 IDH1KD tx inconclusive and DT40 TDP1 no CPT inconclusive.

From PubChem BioAssay
